Screening data from PubChem.
HCMV antiviral = inhibitors of human cytomegalovirus. HFF cells, HCMV-luciferase reporter, 72 h; stronger effect = lower value. activity change, negative = inhibition, % at 57.5 µM. 410,000 tested, 4.5% active. AID 1259415; in the data active = activity change below about -60%; inconclusive = no clear call, values can overlap the other calls; inactive = above about -39%
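Screen run at 2 compound doses on HFFs infected with reporter HCMV, MOI 1 PFU/cell. Luciferase activity from cell lysates at 72 h post infection gave inhibition relative to buffer-only and Salinomycin wells.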
Marburg entry inh = blocks Marburg virus binding to or entry into cells | Potency, µM (series often up to 37.8 µM), inactives show top-dose activity change, negative = inhibition, most hits filed as inhibitors | Marburg virus pseudotyped entry inhibition, cell reporter | 300,000 tested, 1.8% active; calls by dose curve; tested in HEK293 cells; also: potency is read from the fitted curve at half-maximal effect
Vaccinia Venus = inhibitors of vaccinia virus (Venus reporter). Vaccinia virus Venus reporter expression, fluorescence. Potency, µM (titrated, usually from 36.5 µM), inactives show at the highest dose activity change, negative = inhibition, usual class: inhibitors. 330,000 tested, 0.46% active; calls by dose curve; tested in A549 cells; also: potency is read from the fitted curve at half-maximal effect; nearly all actives have a fitted effect of over 30% in size
VACV mCherry inh = vaccinia inhibition (mCherry reporter); 310,000 tested, 0.63% active; Potency, µM (titrated, usually from 36.5 µM), for the others: top-dose activity change, negative = inhibition, hits mostly inhibitors; Vaccinia virus mCherry reporter infection, fluorescence; calls by dose curve; tested in A549 cells; also: potency is read from the fitted curve at half-maximal effect; nearly all actives have a fitted effect of over 35% in size
LASV entry inh = inhibitors of Lassa virus binding or cell entry; Lassa virus pseudotype entry inhibition, cell reporter; Potency, µM (titrated, usually from 37.9 µM), for inactives: top-dose activity change, negative = inhibition, usual class: inhibitors; 300,000 tested, 1.2% active; calls by dose curve; tested in HEK293 cells; also: potency is read from the fitted curve at half-maximal effect; nearly all actives have a fitted effect of over 50% in size
HCV inh = inhibitors of hepatitis C virus infection | Huh7.5.1 HCVcc-Cre infection, luciferase reporter, 44 h | Potency, µM (doses to about 41.8 µM), without a hit: top-dose activity change, negative = inhibition, usual class: inhibitors | 340,000 tested, 3.4% active; active = well fitted inhibition curve with a large enough effect; inconclusive = small, poorly fitted or top-dose-only effect, or another doubt; inactive = no such curve, though single readings can be large or run the other way; also: potency is read from the fitted curve at half-maximal effect
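Cells seeded at 1,000/well and cultured 4 h, then compounds added followed by HCVcc-Cre virus (~0.5 moi). After 44 h further culture, luciferase substrate was added, plates held 15 min at room temperature, and luminescence read for 15 sec.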
* = called active by the depositor; i = inactive; ? = inconclusive; · = no result given; [ ] = dose if it differs, or a comment. Compounds with a hit are over-represented: about 7.8% of the library has one in this group of screens. % is scaled to controls: 0 for no effect and ±100 for the full control effect.

SMILES | HCMV antiviral | Marburg entry inh | Vaccinia Venus | VACV mCherry inh | LASV entry inh | HCV inh
O=C1CSc2ccc(C(=O)Nc3cccc(S(=O)(=O)Nc4ccc(Br)cc4)c3)cc2N1 | -91* | · | · | · | · | 10µM*
FC(F)(F)c1cccc(N2CCN(Cc3nnc(-c4ccc5c(c4)OCO5)o3)CC2)c1 | 1 | -8%[46.1 µM] | -6% | -5% | -3%[46.1 µM] | ·
Cc1cc(O)c(C(=O)/C=C/c2ccccc2Br)c(=O)o1 | -87* | 14%[46.1 µM] | 6% | i | ? | -16%
COc1ccc2ccccc2c1/C=N\NC(=O)c1ccc(C)s1 | ? | -21%[46.1 µM] | -19% | -2% | 7%[46.1 µM] | 10µM*
CC1Oc2ccccc2C=C1/C=N/Nc1ccc(C(=O)O)cc1 (stereo not given) | 8 | · | -22% | 13µM* | · | 2%
COc1cccc(CNC(=O)C(=O)NCC(c2ccc3c(c2)OCO3)N2CCOCC2)c1 (stereo not given) | -5 | · | -14% | -14% | 7%[46.1 µM] | ·
CCc1ccc2[nH]c(=O)c(C3C(C#N)=C(N)Oc4c3ccc3cccnc43)cc2c1 (stereo not given) | -4 | ? | · | · | -17% | 11µM*
COc1ccc2ccccc2c1/C=N/NC(=O)c1cccc(Br)c1 | -67* | 0% | -6% | -26% | -11% | ?
CN(C)CCCNC(=S)NCC(c1ccc(Cl)cc1Cl)c1c[nH]c2ccccc12 (stereo not given) | ? | ? | ? | ? | 10µM* | 11µM*
Cc1cnc(-n2ncc(C(=O)N(C)Cc3cccc4ncccc34)c2C(C)C)nc1-c1ccc(F)cc1 | · | · | -16% | i | · | ·
O=c1[nH]c(=S)[nH]c(O)c1N=Nc1ccc2c(c1)OCCO2 | ? | 11µM* | 4% | -7% | ? | -29%
O=C(c1cccs1)N(Cc1ccco1)c1ccc(O)cc1 | · | · | -14% | 2% | · | ·
COc1cc(OC)c(OC)cc1CNCCSc1nnnn1-c1ccccc1 | -15 | 6%[46.1 µM] | -8% | -1% | 0%[46.1 µM] | ·
COc1cccc(NC(=O)/C(C#N)=C/c2c(C)n(Cc3ccccc3)c3ccccc23)c1 | -27 | · | 7% | -20% | ? | ·
CCOc1ccc(NC(=O)CSc2oc(-c3ccco3)nc2S(=O)(=O)c2ccccc2)cc1 | 5 | 26%[46.1 µM] | -14% | -10% | -1%[46.1 µM] | ·
COc1ccccc1-c1oc2ccccc2c1-c1ccc2cc[nH]c2c1 | 13 | · | ? | -27% | · | 11µM*
O=C(OCn1ncc(Br)c(Br)c1=O)c1ccc(F)cc1 | · | 5.6µM* | 10µM* | 11µM* | 13µM* | ?
CN1OC(C)(CC(=O)NCc2ccccc2)N=C1c1ccccc1F (stereo not given) | -12 | · | · | · | · | ·
COc1ccc(S(=O)(=O)N(CC(=O)Nc2ccc(OC)cc2OC)c2ccc(Cl)cc2)cc1 | -25 | ? | -18% | -24% | ? | ·
COc1cc(C)c(NC(=O)c2cc(C3CC3)nc3c2cnn3C(C)C)cc1OC | 8 | · | · | · | · | 5µM*
Nc1c(C(=O)NCc2ccccc2)c2nc3ccccc3nc2n1CCCN1CCOCC1 | 28 | ? | · | · | -24% | -6%
CC(/C=N/c1ccccn1)=N\c1ccccn1 | -20 | · | · | · | · | ·
O=C(COc1ccc([N+](=O)[O-])cc1)Nc1ccc(N2CCN(C(=O)c3ccco3)CC2)cc1 | ? | 6%[46.1 µM] | -19% | -10% | 4%[46.1 µM] | 11µM*
COc1ccc(O)c(/C=N/NC(=S)Nc2cccc(S(=O)(=O)N(C)C)c2)c1 | 27 | 3.7µM* | ? | 2µM* | 4.6µM* | ?
CC1CCc2c(sc3ncnc(NCCCOC(C)C)c23)C1 (stereo not given) | -37 | ? | -28% | -7% | -11% | 10µM*
SMILES | HCMV antiviral | Marburg entry inh | Vaccinia Venus | VACV mCherry inh | LASV entry inh | HCV inh
CCC(C)NC(=O)C1CCC(=O)N(c2cc(OC)c(OC)c(OC)c2)C1c1ccc(OC)cc1 (stereo not given) | 60 | 44% | -4% | -5% | -4% | 14%
CN(C)CC(CCC(CN(C)C)C(=O)c1ccccc1)C(=O)c1ccccc1 (stereo not given) | · | 13µM* | 11µM* | ? | -31% | ?
Cc1[nH]c2ccccc2c1C(=O)CNc1ccc(Br)cc1 | · | · | -14% | -14% | · | ·
CCCSc1oc(-c2cccs2)nc1S(=O)(=O)c1ccc(C)cc1 | -24 | -9%[46.1 µM] | -20% | -14% | 10%[46.1 µM] | ·
CC(=O)Nc1ccc(S(=O)(=O)NCCc2cn3ccsc3n2)cc1 | 38 | · | -11%[7.34 µM] | -12%[7.34 µM] | 2%[46.1 µM] | ·
COCCCNC(=O)[C@@H](C)N1Cc2ccc(-c3cccc(F)c3)nc2C1=O | -22 | · | · | · | · | ·
Cc1noc(/C=C/N(C)C)c1S(=O)(=O)N1CCCC(C(=O)NCc2ccc(Cl)cc2)C1 (stereo not given) | -10 | ? | -14% | -13% | 20%[14.3 µM] | ·
COc1ccc(NC(=O)c2n[nH]c(=O)c3ccccc23)cc1S(=O)(=O)N1CCCCC1 | -17 | ? | -27% | ? | ? | 11µM*
O=C(c1ccccc1)C(CCC(CN1CCOCC1)C(=O)c1ccccc1)CN1CCOCC1 (stereo not given) | -105* | ? | 7.9µM* | · | 14µM* | 5.6µM*
CC[C@H]1Nc2ccc(NC(=O)OC(C)(C)C)cc2[C@@H](NC(=O)OCc2ccccc2)[C@@H]1C | 31 | · | · | · | · | ·
O=C(Nc1ccc([N+](=O)[O-])cc1)Nc1ccc(N2CCOCC2)c2nonc12 | ? | · | 10µM* | ? | · | -16%
Cc1ccc(-c2nc(C)c(CCNS(=O)(=O)c3ccccc3F)s2)cc1 | -18 | · | 3% | -10% | -13%[46.1 µM] | ·
O=C1CCC[C@H]2C[C@@H](O)CC[C@]23CCCN13 | 15 | · | · | · | · | ·
C[C@H](CO)N1C[C@H](C)[C@@H](CN(C)C(=O)c2ccc3c(c2)OCO3)Oc2cc(/C=C/c3ccccc3)ccc2S1(=O)=O | -62* | · | ? | -18% | · | ·
CCCCS(=O)(=O)c1oc(-c2cccs2)nc1S(=O)(=O)c1ccc(F)cc1 | -98* | ? | -11%[7.34 µM] | -15%[7.34 µM] | ? | ·
CC(C)(C)OC(=O)N1CCC(c2c(C(=O)N3CCC(c4ccccc4)C3)cnn2-c2ccc(Cl)cc2)CC1 (stereo not given) | -20 | · | -13% | -12% | ? | ·
CC(C)(C)/C(O)=C(/C#N)c1nc2ccccc2[nH]1 | -18 | -29% | · | · | 23% | ?
CN(C(=O)c1oc(=O)c2ccccc2c1-c1ccccc1)c1cccc(Cl)c1 | -20 | -11%[46.1 µM] | -11% | i | 1%[46.1 µM] | ·
O=C(Cc1cccs1)Nc1cccc(-c2nc3cc4ccccc4cc3[nH]2)c1 | -88* | ? | 10µM* | ? | ? | 11µM*
CN1CCN(c2cc(-c3cc(O)c4ncccc4c3)ccn2)CC1 | -89* | · | · | · | · | ·
O=C(CN1CCC(NC(=O)c2cccc(F)c2)CC1)Nc1ccc(Br)cc1 | 2 | 9% | -24% | -18% | 0% | 10µM*
